About 83,000 compounds went through this panel and 20% of them were active in at least one assay; those are over-represented in the sample as a whole.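 Interpretation: 100, growth as untreated; towards 0, rising growth inhibition; 0, no net growth; 0 to -100, cell death. Compounds scoring below 10 were considered active.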 A number with no mark means an inactive call. The source made the active and inactive calls.
Key:
Experiment in all cases: NCI-60 one-dose screen, 48 h (100 = growth as untreated, 0 = no growth, -100 = all killed)
Details in all cases: 10 µM unless noted
[1] = test system: SK-MEL-2 melanoma
[2] = test system: SN12C renal
[3] = test system: UO-31 renal
[4] = test system: TK-10 renal
[5] = test system: ACHN renal
[6] = test system: CAKI-1 renal
[7] = test system: A498 renal
[8] = test system: MOLT-4 leukemia
[9] = test system: CCRF-CEM leukemia
[10] = test system: EKVX NSCLC

CC1O[C@@H](OC2[C@H](OC(=O)/C=C/c3ccc(O)c(O)c3)C(COC3O[C@H](C)C(O)C(O)[C@@H]3O)O[C@@H](OCCc3ccc(O)c(O)c3)[C@H]2O)[C@@H](O)C(O)[C@H]1O (stereo partly specified)
growth [1]: 99.6% | growth [2]: 106% | growth [3]: 89.9% | growth [4]: 100% | growth [5]: 103% | growth [6]: 97.3% | growth [7]: 107% | growth [8]: 99.1%

COc1cccc(-c2nc3sccn3c2-c2ccnc(NCCNS(=O)(=O)c3ccc(C(F)(F)F)cc3)c2)c1
growth [1]: 47.5% | growth [2]: 40.7% | growth [3]: -23.8% (active) | growth [4]: 49.2% | growth [5]: -60.2% (active) | growth [6]: 34.5% | growth [7]: 18.9% | growth [9]: 22.6% | growth [8]: 13.7%

O=C(Nc1cccc(C(F)(F)F)c1)Nc1cccc(C(F)(F)F)c1
growth [1]: -28.5% (active) | growth [2]: 2.57% (active) | growth [3]: 4.46% (active) | growth [4]: -0.607% (active) | growth [5]: 5.92% (active) | growth [6]: 16.4% | growth [7]: -18.2% (active) | growth [9]: 2.44% (active)

CCOC(=O)c1c2ncccc2n2c(=O)n(-c3ccccc3C)nnc12
growth [1]: 107% | growth [2]: 105% | growth [3]: 73.4% | growth [4]: 146% | growth [5]: 92.2% | growth [6]: 91.7% | growth [7]: 127% | growth [8]: 61.2%

CC(C)CCC[C@@H](C)[C@H]1CC[C@H]2[C@@H](Nc3ccc(O)cc3)CCC[C@]12C
growth [1]: 86.1% | growth [2]: 108% | growth [3]: 7.74% (active) | growth [4]: 83% | growth [5]: 78.8% | growth [6]: 37.7% | growth [7]: 67.6% | growth [9]: 32.2%

O=c1[nH]c2ccccc2n1C1CCN(CCOc2ccccc2)CC1
growth [1]: 83.3% | growth [2]: 97.3% | growth [3]: 64.6% | growth [4]: 98.7% | growth [5]: 90.9% | growth [6]: 98.8% | growth [7]: 63.7% | growth [9]: 74.3% | growth [8]: 86.4%

CCCCCCCCCCCC(c1ccccc1)[N+](C)(C)C (stereo unspecified)
growth [1]: -19.8% (active) | growth [2]: 9.01% (active) | growth [3]: 80.8% | growth [4]: 1.24% (active) | growth [5]: 81.9% | growth [6]: 102% | growth [7]: 55.4% | growth [9]: 16.1% | growth [8]: 5.29% (active)

O=c1c2c3c(sc2n2c(-c4cc(-c5ccccc5)nn4-c4ccccc4)nnc2n1Cc1ccccc1)CCCC3
growth [1]: 102% | growth [2]: 98% | growth [3]: 36.7% | growth [4]: 126% | growth [5]: 106% | growth [6]: 20.9% | growth [7]: 141% | growth [8]: 19.1%

C=CC(=O)Nc1cccc(Oc2nccc(Nc3nnc(C4CC4)s3)n2)c1
growth [1]: 108% | growth [2]: 87.4% | growth [3]: 72.4% | growth [4]: 104% | growth [5]: 97.7% | growth [6]: 92.3% | growth [7]: 101%

N#Cc1c(-c2cccc(Cl)c2)cc(-c2cccc(Cl)c2)[nH]c1=O
growth [10]: 89% | growth [2]: 82.8% | growth [3]: 74% | growth [4]: 96.7% | growth [5]: 93.4% | growth [6]: 63.6% | growth [7]: 47% | growth [8]: 54.1%

COc1cc(C2CC(=O)Nc3c2c(C)nn3-c2nc3ccccc3[nH]2)cc2c1OCC(=O)N2 (stereo unspecified)
growth [10]: 79.3% | growth [2]: 76.3% | growth [3]: 51.9% | growth [4]: 87.3% | growth [5]: 70.4% | growth [6]: 95.1% | growth [7]: 21.4% | growth [9]: 12.7% | growth [8]: -20.1% (active)

COc1ccc(OC)c2c1[nH]c(=O)c1c3ncccc3cn21
growth [10]: 34.4% | growth [2]: 13.3% | growth [3]: 26.5% | growth [4]: 38.6% | growth [5]: 17.7% | growth [6]: -29.2% (active) | growth [7]: 31.5% | growth [8]: 17.7%

COC(=O)[C@]12CC[C@@H](C)[C@H](C)[C@@H]1C1=CC[C@@H]3[C@@]4(C)C(C=O)=C[C@@](C)(COC(=O)c5ccco5)C4=CC[C@@]3(C)[C@]1(C)CC2
growth [10]: 11% | growth [2]: 17.1% | growth [3]: -55.3% (active) | growth [4]: 6.65% (active) | growth [5]: -33.9% (active) | growth [6]: 14.3% | growth [7]: 22.2%

CS(=O)(=O)c1ccc(Nc2nc(N[C@H]3CCCC[C@H]3N)nc3cc[nH]c(=O)c23)cc1
growth [10]: 13.5% | growth [2]: 3.77% (active) | growth [3]: 108% | growth [4]: 44.6% | growth [5]: 95.2% | growth [6]: 90.7% | growth [7]: 51.8% | growth [9]: 3.99% (active) | growth [8]: 3.74% (active)

O=c1[nH]nc(-c2ccccc2)c2c(-c3ccccc3)onc12
growth [10]: 25.4% | growth [2]: 56.3% | growth [3]: 16.9% | growth [4]: 62.5% | growth [5]: 47.5% | growth [6]: 28.7% | growth [7]: 7.76% (active) | growth [8]: 30.2%

CCN1C(=O)N(CC)C2Nn3c(s/c(=C\c4cccc([N+](=O)[O-])c4)c3=O)=NC21 (stereo unspecified)
growth [10]: 72.7% | growth [2]: 48.6% | growth [3]: 56.8% | growth [4]: 17.9% | growth [5]: 50.5% | growth [6]: 35.3% | growth [7]: 5.28% (active)

O=c1[nH]ccc2nc(N3CCC(O)CC3)nc(Nc3ccc(N4CCOCC4)cc3)c12
growth [10]: 89% | growth [2]: 37.8% | growth [3]: 38.2% | growth [4]: 82.1% | growth [5]: 55.5% | growth [6]: 26.3% | growth [7]: 57.9% | growth [9]: 70.6%

N=C1C(c2nc(-c3ccc(Br)cc3)cs2)=C(O)CN1Cc1cccnc1
growth [10]: 71.7% | growth [2]: 69.7% | growth [3]: -6.45% (active) | growth [4]: 60.1% | growth [5]: 61.5% | growth [6]: 57.1% | growth [7]: 86.8%

O=c1c2cc(F)ccc2sc2c(NCCN3CCCCC3)nc3ccccc3c12
growth [10]: 61% | growth [2]: 48.6% | growth [3]: 27.1% | growth [4]: 77.7% | growth [5]: 42.7% | growth [6]: 38.6% | growth [7]: 61.6% | growth [9]: 44.3% | growth [8]: 27.5%

COc1cc(-c2nc(N3CCN(C)CC3)c3ccccc3n2)cc(OC)c1OC
growth [10]: 67.2% | growth [2]: 82.6% | growth [3]: 45% | growth [4]: 94.1% | growth [5]: 47.5% | growth [6]: 50.3% | growth [7]: 21.6% | growth [9]: 99.3%

COc1cccc(-c2nc3sccn3c2/C=C/C(=O)c2ccc(C(F)(F)F)cc2)c1
growth [10]: 94.2% | growth [2]: 76.7% | growth [3]: 56.3% | growth [4]: 89.7% | growth [5]: 94.7% | growth [6]: 84.7% | growth [7]: 52.7% | growth [9]: 66.8%

Cc1ccc2nc3ccccc3c(NCc3ccccc3)c2c1
growth [10]: 49.6% | growth [2]: 25.5% | growth [3]: 18.3% | growth [4]: 75.3% | growth [5]: 23.2% | growth [6]: 35.5% | growth [7]: 11.4% | growth [9]: 34.9%

CCCCCCCCCCN(CCCCCCCCCC)CC(=O)c1ccc2cc(Br)c3ccccc3c2c1
growth [10]: 83.5% | growth [2]: 81.1% | growth [3]: 2.3% (active) | growth [4]: 79.9% | growth [5]: 97.3% | growth [6]: 46.3% | growth [7]: 53.2% | growth [8]: -39.6% (active)

Nc1nc(N)c2c(n1)NC(c1ccccc1)C1CCc3ccccc3C1=N2 (stereo unspecified)
growth [10]: 39.2% | growth [2]: 66% | growth [3]: 55.9% | growth [4]: 36% | growth [5]: 39.3% | growth [6]: 34.1% | growth [7]: 42.5% | growth [8]: 15.1%

FC(F)(F)c1cc(Nc2ccc3cc(OCCCN4CCOCC4)ccc3n2)ccc1Cl
growth [10]: 62.2% | growth [2]: 49.4% | growth [3]: 27.6% | growth [4]: 43.3% | growth [5]: 29.5% | growth [6]: 86.1% | growth [7]: 36.4% | growth [9]: 3.89% (active)

Cc1ccc(NS(=O)(=O)c2ccc3c(c2)C2OCCC2C(c2ccc(C(=O)C(C)C)cc2)N3)cc1C (stereo unspecified)
growth [10]: 24.7% | growth [2]: 52.3% | growth [3]: 25.7% | growth [4]: 63.5% | growth [5]: 32.3% | growth [6]: 45.5% | growth [7]: 40.1% | growth [8]: 31.1%

COc1ccc(C(=O)/C=C/c2c(C(F)(F)F)nc3sccn23)cc1OC
growth [10]: 37.1% | growth [2]: 29% | growth [3]: 61.1% | growth [4]: 58.1% | growth [5]: 26.5% | growth [6]: 2.75% (active) | growth [7]: 94.7% | growth [8]: -16.6% (active)

O=C1/C(=C2/C=Nc3ccccc32)N(O)c2ccccc21
growth [10]: 66.9% | growth [2]: 74.8% | growth [3]: 57.7% | growth [4]: 129% | growth [5]: 68.7% | growth [6]: 57.8% | growth [7]: 55.4% | growth [9]: 46.2% | growth [8]: 48.4%

C[C@H]1[C@H]2[C@H]3CC[C@@H]4[C@@]5(C)C/C(=C/c6ccco6)C(=O)C(C)(C)[C@@H]5CC[C@@]4(C)[C@]3(C)CC[C@]23CO[C@]1(C)[C@@H](C(=O)/C=C\c1ccco1)C3
growth [10]: 107% | growth [2]: 90.4% | growth [3]: 71.5% | growth [4]: 103% | growth [5]: 68.4% | growth [6]: 69% | growth [7]: 123% | growth [9]: 100% | growth [8]: 100%

CC(C)C(=O)Nc1n[nH]c2cc(-c3cccc(NS(=O)(=O)C4CC4)c3)ccc12
growth [10]: 71.7% | growth [2]: 77.7% | growth [3]: 56.7% | growth [4]: 94.9% | growth [5]: 70% | growth [6]: 71.2% | growth [7]: 100% | growth [9]: 72.4% | growth [8]: 57.8%

CC(C)CC(NC(=O)CN(Cc1ccccc1)S(C)(=O)=O)C(=O)O (stereo unspecified)
growth [10]: 97.9% | growth [2]: 108% | growth [3]: 96.7% | growth [4]: 93.9% | growth [5]: 102% | growth [6]: 62.2% | growth [7]: 95.3% | growth [9]: 98.2% | growth [8]: 94.7%

Cn1cc(-c2csc(-c3ccccc3)n2)c2cccnc21
growth [10]: 4.11% [100 µM] (active) | growth [2]: -58.2% [100 µM] (active) | growth [3]: -28.7% [100 µM] (active) | growth [4]: -45.7% [100 µM] (active) | growth [5]: 0.882% [100 µM] (active) | growth [6]: -32.4% [100 µM] (active) | growth [7]: -82.4% [100 µM] (active) | growth [8]: -8.37% [100 µM] (active)

CCc1ccccc1NC(=O)/C(C#N)=C/c1ccc(OC)cc1
growth [10]: 92.7% | growth [2]: 94% | growth [3]: 80.5% | growth [4]: 115% | growth [5]: 97.4% | growth [6]: 103% | growth [7]: 100% | growth [9]: 84.7%

O=C1c2cccc(NCCN=Cc3cc([N+](=O)[O-])ccc3O)c2C(=O)c2c(NCCN=Cc3cc([N+](=O)[O-])ccc3O)cccc21
growth [2]: 40.5% | growth [3]: 76.5% | growth [4]: 114% | growth [5]: 70.7% | growth [6]: 56.7% | growth [7]: 80.9% | growth [9]: 32.5% | growth [8]: 4.21% (active)

N#CCN1C(=O)C2C3=C(CCCC3)SC2N=C1CN1CCCC1 (stereo unspecified)
growth [10]: 96% | growth [2]: 100% | growth [3]: 7.35% (active) | growth [4]: 104% | growth [5]: 104% | growth [6]: 104% | growth [7]: 100% | growth [8]: 79.9%

Source: PubChem BioAssay (NCI)
